Sm TGR inh: qHTS Assay for the Inhibitors of Schistosoma Mansoni Peroxiredoxins; Schistosoma mansoni thioredoxin glutathione reductase (TGR), Q962Y6; purified TGR, DTNB reduction, TNB absorbance 405 nm; Potency, µM (doses to about 114 µM), for the others: at the highest dose activity change, negative = inhibition, most hits filed as inhibitors; actives 3% (n = 360,000); AID 485364, 2010; note: potency is the fitted concentration of half-maximal effect; % is set by controls: 0 for no effect and ±100 for the full control effect; nearly all actives have a fitted effect of over 60% in size
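TGR 20 nM + NADPH 100 uM (dispensed conc.), cpd preinc 15 min RT; start with NADPH (500 uM addition) then DTNB (15 mM addition). Kinetic TNB absorbance, 405 nm filter. Four-parameter Hill fit across titration.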
LmPK inh: qHTS Assay for Inhibitors of Leishmania Mexicana Pyruvate Kinase (LmPK) | Q27686 | purified LmPK, Kinase-Glo ATP luminescence, 1 h | Potency, µM (doses to about 57.5 µM), inactives show at the top dose activity change, negative = inhibition, usual class: inhibitors | actives 0.37% (n = 290,000); note: potency is the fitted concentration of half-maximal effect; % is set by controls: 0 for no effect and ±100 for the full control effect
Target sequence (Q27686 whole entry, looked up): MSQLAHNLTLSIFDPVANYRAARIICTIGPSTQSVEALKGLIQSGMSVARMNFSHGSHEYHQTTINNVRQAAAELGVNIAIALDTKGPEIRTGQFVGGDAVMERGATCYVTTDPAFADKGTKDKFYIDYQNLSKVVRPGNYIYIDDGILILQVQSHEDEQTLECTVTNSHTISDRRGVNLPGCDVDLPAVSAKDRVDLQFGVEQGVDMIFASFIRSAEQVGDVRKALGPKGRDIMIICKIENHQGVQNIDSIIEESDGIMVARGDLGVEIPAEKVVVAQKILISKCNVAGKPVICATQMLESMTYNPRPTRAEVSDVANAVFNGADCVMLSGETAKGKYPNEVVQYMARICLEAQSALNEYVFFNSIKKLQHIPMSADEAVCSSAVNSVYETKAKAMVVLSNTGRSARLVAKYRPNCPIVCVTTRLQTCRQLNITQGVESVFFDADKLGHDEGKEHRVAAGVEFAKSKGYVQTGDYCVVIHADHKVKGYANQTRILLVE
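Kinase-Glo luminescence read after 1 h RT reaction of 0.1 nM LmPK with 0.5 mM PEP and 0.1 mM ADP. Activity scaled between uninhibited and enzyme-free controls.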
FBPA Giardia inh: qHTS Assay for Inhibitors of Fructose-1,6-bisphosphate Aldolase from Giardia Lamblia; purified Giardia FBPA; actives 0.71% (n = 290,000); Potency, µM (titrated, usually from 59.6 µM), without a hit: at the top dose activity, negative = inhibition, most hits filed as inhibitors; AID 2451, 2010; note: potency is the fitted concentration of half-maximal effect; % is set by controls: 0 for no effect and ±100 for the full control effect; nearly all actives have a fitted effect of over 55% in size
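40 nM FBPA preincubated 10 min at RT with compound (up to 57.5 uM final), then substrate plus GAPDH/TPI/NAD/arsenate coupling and diaphorase/resazurin added. Fluorescence read after 20 min at RT, 525/598 nm.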
Tb PYK inh: qHTS of Trypanosoma Brucei Inhibitors | pyruvate kinase (Trypanosoma brucei), Q57TT1 | TbPYK enzyme, Kinase-Glo Plus ATP luminescence, 45 min | Potency, µM (titrated, usually from 76.8 µM), inactives show at the highest dose activity, negative = inhibition, actives largely listed as inhibitors | actives 0.12% (n = 410,000) | AID 624173, 2012; note: potency is the fitted concentration of half-maximal effect; % is set by controls: 0 for no effect and ±100 for the full control effect; nearly all actives have a fitted effect of over 50% in size
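TbPYK + substrate in 50 mM TEA pH 7.2, 100 mM KCl, 10 mM MgCl2, 0.05% BSA, 0.01% Tween-20; cpd pinned; ADP 130 uM final; 45 min RT; Kinase-Glo Plus 10 min; luminescence endpoint.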
Shiga inhibitor: A qHTS for Small Molecule Inhibitors of Shiga Toxin; Vero cells, Shiga toxin protein synthesis inhibition reporter; inhibition, % at 38.7 µM; actives 9.2% (n = 290,000); AID 2315, 2010; in the data active = inhibition mostly above about 28%, no sharp cut-off; inactive = mostly below about 43%; note: 0% is about no effect
Cycloheximide cs: Cycloheximide Counterscreen for Small Molecule Inhibitors of Shiga Toxin | cell reporter, cycloheximide protein synthesis inhibition counterscreen | max response, % | actives 12% (n = 300,000); in the data active = max response mostly above about 13%, no sharp cut-off; inactive = mostly below about 14%; note: read at 38.3 µM for the half of the compounds with a filed dose; 0% is about no effect
Starred values were filed as active, the others as inactive; ? = inconclusive; . = not tested or not shown; [ ] = another dose, or the depositor's remark. Shown is part of a subset that was picked to be rich in hits. Unless noted, calls come from the whole dose curve; as a rule, active = well fitted curve in the direction sought with a large enough effect; inconclusive = small, poorly fitted or top-dose-only effect, or another doubt; inactive = no such curve, though single readings can be large; an effect the other way counts as inactive or inconclusive.

SMILES	Sm TGR inh	LmPK inh	FBPA Giardia inh	Tb PYK inh	Shiga inhibitor	Cycloheximide cs
CC(=O)n1cc([C@@H]2C=C(C(=O)N3CCN(Cc4ccccc4)CC3)O[C@H](OCc3ccc(CO)cc3)C2)c2ccccc21	25µM*	3%	-24%	2%	-5	-1
Cn1c(-c2ccc3c(c2)OCO3)cnc1NCc1cccc(Cl)c1	-8%	1%	?	27%	21	13
CCCCCCc1ccc(N2C[C@H](C)[C@@H](CC(=O)NCc3ccccc3)C2=O)cc1	14%	2%	3%	-3%	-1	8.5*
Nc1nc2ccc(N3CCOCC3)cc2s1	-18%	-4%	-23%	-7%	32*	34*
Cc1cccc(/C(N)=N/OC(=O)c2ccc3c(c2)OCO3)c1	3%	4.5µM*	-7%	?	43*	42*
CCC(=O)N1CCCc2cc(S(=O)(=O)N3CCC(C(=O)NC4CCC(C)CC4)CC3)ccc21 (centres undefined)	-4%	.	.	-5%	.	.
Oc1ccccc1/C=N/NC1=NCCCCC1	10%	-8%	-11%	5%	95*	34*
Cc1ccc(NC(=O)c2ccc(COc3ccccc3Cl)o2)cc1	-35%	.	.	-5%	.	.
COc1c(O)cc2oc(-c3ccc(O)cc3)cc(=O)c2c1O	-3%	-22%	-1%	-6%	51*	13*
Cc1ccc(-c2ccc(CCC(=O)O)n2NC(=O)c2ccc([N+](=O)[O-])cc2)cc1	?	1%	-1%	13%	-5	0
O=C1S/C(=C\C=C\c2ccco2)C(=O)N1c1ccc(O)cc1	?	7%	?	-17%	71*	43*
CCOCCOC(=O)c1[nH]c2c(c1C)C(=O)CC(c1ccc(N(C)C)cc1)C2 (centres undefined)	-11%	-1%	-17%	0%	18	7
COc1ccc(Br)cc1CNC(=O)c1ccc2c(c1)nc1n2CCCCC1	12%	.	.	-8%	.	.
CC1CCCCN1C(=O)COC(=O)c1ccc2ccccc2n1 (centres undefined)	-3%	.	.	-2%	.	.
O=C(Cc1c(O)c2ccccc2[nH]c1=O)NC1CCCCCC1	?	1%	0%	-3%	14	17
COc1ccc(CCNC(=O)c2cc3c(=O)n4ccccc4nc3n(Cc3ccco3)c2=N)cc1OC	-22%	-7%	.	5%	18	15*
CCN(C(=O)CCS(=O)(=O)c1cccc2nonc12)c1ccc(C)c(C)c1	40µM*	4%	3%	-8%	-5	-3
COc1ccc(-c2csc(NC(=O)C3CCCO3)n2)cc1 (centres undefined)	2%	1%	-9%	-6%	82*	43*
COCCn1c(=O)c(-c2ccc(OC)cc2)nc2cnc(OCc3ccccc3)nc21	.	.	7%	.	.	.
C(=C\c1ccccn1)/c1cccnc1	25%	-22%	-7%	.	67*	21*
Nn1c(SCC(=O)Nc2ccc(F)cc2F)nnc1C1CCCCC1	3%	-16%	-3%	-2%	55*	42*
COc1ccc(C(=O)Nc2nc3ccccc3c(=O)[nH]2)cc1	-12%	-1%	-1%	-2%	82*	44*
COc1ccccc1NC(=O)C(=O)c1cn(CC(=O)N2CCCC2)c2ccccc12	-5%	-9%	.	6%	37	22*
CCOc1ccc2nc(NC(=O)c3nc(SCc4ccccc4F)ncc3Cl)sc2c1	2%	.	.	1%	.	.
CCS(=O)(=O)Nc1cccc(-c2nc3cccnc3s2)c1	-10%	1%	0%	0%	131*	33*
SMILES	Sm TGR inh	LmPK inh	FBPA Giardia inh	Tb PYK inh	Shiga inhibitor	Cycloheximide cs
O=C(COc1ccc(/C=N/NC(=O)c2ccccc2O)cc1)Nc1ccccc1	2%	2%	1%	-7%	42	16
COc1ccccc1CNS(=O)(=O)c1ccc(F)c(C(=O)Nc2cc(Cl)ccc2OC)c1	2%	.	.	4%	.	.
Cc1ccc(-n2c(=O)[nH]c3c(C(N)=O)nc(-c4ccc(C)o4)nc32)cc1	32µM*	7%	-2%	-6%	-17	-1
O=C(Nc1cccc(-c2nc3ccccc3s2)c1)C1=COCCO1	8%	0%	2%	-8%	50*	44*
Cc1nnc(SCc2nc3ccccc3[nH]2)s1	-17%	-1%	-12%	2%	17	-2
CCOc1cc(C2c3c(oc4ccccc4c3=O)C(=O)N2Cc2ccc3c(c2)OCO3)ccc1O (centres undefined)	-3%	.	.	0%	.	.
COc1cc(/C=N/NC(=O)C(N)=O)ccc1OC(=O)c1cccs1	-12%	2%	1%	9%	-8	-2
CCCCN(Cc1ccco1)S(=O)(=O)c1ccc(-c2ccc(=O)[nH]n2)s1	25µM*	3%	.	-3%	3	-2
Cc1ccc(C)c(NC(=O)Cn2cc(S(=O)(=O)N3CCCC3)c(S(=O)(=O)N3CCCC3)c2)c1	-10%	.	.	1%	.	.
COc1ccccc1C(=O)NNC(=O)c1cccc(O)c1	15%	-12%	-18%	0%	21	23*
COc1ccc(CCN2Cc3c(N)cccc3C2=O)cc1OC	-3%	-1%	16%	-14%	12	-2
COc1ccc(N2CCN(CC(O)COc3ccc(C(C)C)c(C)c3)CC2)cc1 (centres undefined)	3%	.	.	2%	.	.
CCOc1ccc(C(=O)N/N=C/c2cccc3cccnc23)cc1	1%	2%	-21%	4%	70	35*
COc1ccc2nc(/C=N/NC(=O)[C@@H]3CCCN3C(=O)OC(C)(C)C)ccc2c1	5%	-2%	-11%	2%	76*	46*
C[C@@H](C(=O)Nc1ccc2ccccc2c1)[C@H]1C[C@]1(C)[C@H](NS(=O)(=O)c1ccccc1)c1ccccc1	-10%	2%	1%	4%	11	-3
COc1ccc(NC(=O)CCCn2c(=O)oc3ccccc32)cc1Cl	3%	-3%	-10%	-8%	64*	66*
Cc1cnc(NC(=O)CCCSc2nc3ccccc3s2)s1	2%	-1%	2%	-2%	31	-3
CC(C)(C)NC(=O)/C=C/c1ccc(C(F)(F)F)cc1	8%	3%	-5%	-2%	96*	76*
CCOC(=O)/C(C(C)=O)=C1/OC(=O)c2ccccc21	11µM*	-9%	4%	0%	-4	-1
O=c1c2oc3nc4c(cc3c2ncn1CCCc1ccccc1)CCCC4	-4%	0%	-3%	-8%	70*	20*
COc1cc(/C=C(/C#N)c2ccccc2F)ccc1OCc1ccccc1	12%	-1%	-1%	-9%	53*	34*
O=C(Nc1nnc(C2CC2)s1)C1Cc2ccccc2CN1C(=O)c1ccco1 (centres undefined)	13µM*	0%	-19%	-25%	39*	23*
O=C(c1ccc(F)cc1)N1CCN(c2cnn(-c3ccccc3)c(=O)c2Cl)CC1	15%	1%	1%	-6%	3	-4

Screening results deposited in PubChem BioAssay by National Center for Advancing Translational Sciences (NCATS).
